Bioassay records from PubChem BioAssay.
Compounds with a hit are over-represented: about 2.8% of the library has one in this group of screens.
CF NFkB block – inhibitors of PAF-induced NF-kB signaling, primary screen, cell-based, GFP fluorescence, uHTS; inhibition, % at 5 µM; KKLEB NF-kB-GFP reporter, GFP fluorescence overnight; 0.86% of 360,000 active; AID 588850, 2011;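 active means at least 50% inhibition at 5 µM, scaled per plate between neutral and stimulator controls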;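 further: PAF is a Pseudomonas aeruginosa culture filtrate used as stimulus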
HIF-2a block – HIF-2a reporter inhibitors, primary screen, luminescence, 786-0 RCC cells; 786-0 RCC cells HIF-2a reporter, luciferase luminescence, overnight; inhibition, % at 18.8 µM; 0.72% of 360,000 active; AID 624352, 2012;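 active means inhibition of the luminescence signal of 40% or more relative to plate controls, in a single-dose primary screen at 18.75 µM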
MITF TRPM1 inh – inhibitors of MITF-dependent TRPM1 promoter reporter, primary screen, cell-based, SK-MEL-5, single point, luciferase; SK-MEL-5 TRPM1 promoter luciferase, 24 h; inhibition, % at 12.5 µM; 0.83% of 330,000 active;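 active means mean inhibition across replicates of 60% or more, whatever share of single replicates reaches that level; inconclusive means some that reach 60%, reason not given; inactive means mean inhibition across replicates below 60%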
Shn3 3UTR inh – reduction of Shn3 3'UTR firefly luciferase signal, primary screen, Schnurri-3 inhibitor project, cell-based, Clone20 osteoblasts, set 2. Clone20 osteoblast Shn3 3'UTR firefly luciferase, 24 h. inhibition, % at 12.5 µM. AID 588674, 2011. 0.52% of 360,000 active;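 active means mean inhibition of at least 75% with every replicate also reaching 75%; inconclusive means mean inhibition at least 75% but some replicate below; inactive means mean inhibition below 75%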
Peg3 prom inh-1 – Peg3 promoter-driven luciferase inhibitors, primary screen, cell-based, HeLa, luciferase luminescence. HeLa PEG-Prom luciferase reporter, overnight. inhibition, % at 20 µM. 1.7% of 360,000 active;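 active means inhibition of at least 50% at 20 µM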
KKLEB cytotox – cytotoxicity in KKLEB CF airway cells, primary screen, cytotoxicity control for CF NF-kB inhibitor project, cell-based, uHTS, fluorescence assay plates; KKLEB CF airway cells viability, ATPlite luminescence, overnight; active compounds read low; cells stimulated with P. aeruginosa culture filtrate; activity change (cytotoxicity), % at 5 µM; 0.36% of 360,000 active; AID 602141, 2011;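 active means corrected activity change at or below -50% at 5 µM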
Peg3 prom inh-2 – Peg3 promoter reporter inhibitors, retest, confirmation, cell-based, HeLa, luciferase reporter, single concentration | shares compounds with Peg3 prom inh-1 | HeLa PEG-Prom luciferase reporter, luminescence, overnight | inhibition, % at 20 µM | 84% of 1,300 active;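 active means at 20 µM dose, 40% or more inhibition averaged across four replicates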
Large screens that a line does not name were inactive (follow-up assays come after a bar, where shown).

COc1ccc(OC)c(-c2csc(NC(=O)Cn3[nH]c(=O)c4ccccc4c3=O)n2)c1	Peg3 prom inh-1 54.8 | Peg3 prom inh-2 inactive
CC[C@@]1(C(=O)OC)N[C@H](CN(C)C(=O)Nc2ccc(C)cc2)[C@@H]2C(=O)N(C)C(=O)[C@@H]21	none
O=[N+]([O-])c1cc(C(F)(F)F)cc([N+](=O)[O-])c1NCCNC(=S)Nc1ccc(Cl)c(Cl)c1	Peg3 prom inh-1 53 (no result: Shn3 3UTR inh)
COc1ccc(C(NC(C)=O)c2cc(Cl)c3cccnc3c2O)cc1 (stereo not given)	Shn3 3UTR inh 90, Peg3 prom inh-1 64 | Peg3 prom inh-2 64
OCCNCc1cc(Br)ccc1OCc1ccc(Cl)cc1Cl	Peg3 prom inh-1 65 | Peg3 prom inh-2 62
O=C(Nc1ccccc1)C1Cc2c(-c3cccc(F)c3)ccnc2O1 (stereo not given)	none (no result: MITF TRPM1 inh)
CCOC(=O)N1CCN(S(=O)(=O)c2ccc(C(=O)Nc3nc4ccc(F)cc4s3)cc2)CC1	Peg3 prom inh-1 54.5 | Peg3 prom inh-2 inactive
COc1ccc(-c2nc3c(C(=O)NCCN(C)C)cccc3c3ccccc23)cc1	Peg3 prom inh-1 95 | Peg3 prom inh-2 99
O=c1c2c3c(sc2nc(NCCO)n1-c1ccccc1)CCCC3	none
CCOc1ccc(C2=Nn3c(nnc3-c3ccco3)SC2)cc1	KKLEB cytotox -68.5
CC(=O)NC(c1cccc([N+](=O)[O-])c1)c1c(OC(C)=O)ccc2ccccc12 (stereo not given)	none
Cc1ccccc1CNC(=O)c1ccccc1SCC(=O)NCc1ccco1	none
Cc1ccc(C(=O)NCCc2ccccc2)cc1	HIF-2a block 54
COc1cccc(CN(C)C(=O)C2CCN(S(=O)(=O)c3cccs3)CC2)c1OC	none
Cc1[nH]c(=O)c(S(=O)(=O)c2ccccc2)c(C)c1Cl	none
COC(=O)C1=C(C)N(Cc2ccccc2)C(=NCCc2cccnc2)N[C@H]1c1ccccc1	none
CCCN1C/C(=C/c2cccc([N+](=O)[O-])c2)C(=O)/C(=C/c2cccc([N+](=O)[O-])c2)C1	CF NFkB block 95, MITF TRPM1 inh 100, Peg3 prom inh-1 111, KKLEB cytotox -88 | Peg3 prom inh-2 71
c1ccc(CCNc2ccnc3cc4ccccc4cc23)cc1	MITF TRPM1 inh 103, Shn3 3UTR inh 94, Peg3 prom inh-1 106
Cc1cc(-c2ccccc2)nc(N/N=C/c2ccc(O)cc2)n1	none
CCC(=O)NC(c1cccs1)c1cc([N+](=O)[O-])c2cccnc2c1O (stereo not given)	Peg3 prom inh-1 53 | Peg3 prom inh-2 54
COc1ccc(C(=O)N2CCCC(c3cc(C(=O)NCc4ccc(F)cc4)no3)C2)cc1 (stereo not given)	none (no result: MITF TRPM1 inh)
O=C1c2cccc3cccc(c23)C(=O)N1CCCN(C(=O)c1cccs1)c1cccc(F)c1	Peg3 prom inh-1 52 | Peg3 prom inh-2 inactive
O=C(Cn1ncc(N2CCOCC2)c(Cl)c1=O)c1ccc(Cl)cc1	none
COc1ccc(-c2cc(C(=O)N3CCN(c4ncccn4)CC3)c3ccccc3n2)c(OC)c1	Peg3 prom inh-1 53.4 | Peg3 prom inh-2 44.8
Cc1ccc(N2CC(=O)N(NC(=O)c3sc4nc(C)cc(C)c4c3N)CC2=O)cc1	none
